This is one part of a sample in which hits are shown more often than they occur.
nsP2pro inh: inhibitors of chikungunya virus nsP2 protease; Q8JUX6; FRET peptide cleavage, nsP2pro, fluorescence 1 h; Potency, µM (top dose mostly 24.9 µM), for the others: at the highest dose activity change, negative = inhibition, usual class: inhibitors; 31,000 compounds, 1.1% hits; note: nearly all actives have a fitted effect of over 60% in size
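Purified recombinant nsP2pro (150 nM final) in 10 mM Tris-HCl pH 8.0 with 0.01% Tween 20 was preincubated 15 min at room temperature with compound (7 concentrations, up to 25 uM). FRET peptide 2 substrate (2.5 uM final) was then added; fluorescence was read after 1 h.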
CHIKV nsP2 cell: cell-based CHIKV nsP2 protease inhibition, secondary. Potency, µM (doses to about 51.1 µM), inactives show top-dose activity change, negative = inhibition, usual class: inhibitors. shares compounds with nsP2pro inh. cell-based CHIKV nsP2 protease reporter assay. AID 1964100. 450 compounds, 10% hits; note: nearly all actives have a fitted effect of over 70% in size
CHIKV NSP2 FL: inhibits full-length CHIKV NSP2 enzyme; shares compounds with nsP2pro inh; Full-length CHIKV NSP2 protease enzymatic counterscreen; 410 compounds, 39% hits; Potency, µM (doses to about 50.7 µM), for inactives: at the highest dose activity change, negative = inhibition, actives largely listed as inhibitors; note: nearly all actives have a fitted effect of over 65% in size
Furin counterscr: inhibits human furin in a CHIKV nsP2 protease selectivity counterscreen; 410 compounds, 6% hits; Recombinant human furin enzymatic counterscreen, fluorogenic substrate; Potency, µM (titrated, usually from 50.6 µM), for inactives: top-dose activity change, negative = inhibition, actives largely listed as inhibitors; shares compounds with nsP2pro inh
Target sequence (P09958 whole entry, looked up): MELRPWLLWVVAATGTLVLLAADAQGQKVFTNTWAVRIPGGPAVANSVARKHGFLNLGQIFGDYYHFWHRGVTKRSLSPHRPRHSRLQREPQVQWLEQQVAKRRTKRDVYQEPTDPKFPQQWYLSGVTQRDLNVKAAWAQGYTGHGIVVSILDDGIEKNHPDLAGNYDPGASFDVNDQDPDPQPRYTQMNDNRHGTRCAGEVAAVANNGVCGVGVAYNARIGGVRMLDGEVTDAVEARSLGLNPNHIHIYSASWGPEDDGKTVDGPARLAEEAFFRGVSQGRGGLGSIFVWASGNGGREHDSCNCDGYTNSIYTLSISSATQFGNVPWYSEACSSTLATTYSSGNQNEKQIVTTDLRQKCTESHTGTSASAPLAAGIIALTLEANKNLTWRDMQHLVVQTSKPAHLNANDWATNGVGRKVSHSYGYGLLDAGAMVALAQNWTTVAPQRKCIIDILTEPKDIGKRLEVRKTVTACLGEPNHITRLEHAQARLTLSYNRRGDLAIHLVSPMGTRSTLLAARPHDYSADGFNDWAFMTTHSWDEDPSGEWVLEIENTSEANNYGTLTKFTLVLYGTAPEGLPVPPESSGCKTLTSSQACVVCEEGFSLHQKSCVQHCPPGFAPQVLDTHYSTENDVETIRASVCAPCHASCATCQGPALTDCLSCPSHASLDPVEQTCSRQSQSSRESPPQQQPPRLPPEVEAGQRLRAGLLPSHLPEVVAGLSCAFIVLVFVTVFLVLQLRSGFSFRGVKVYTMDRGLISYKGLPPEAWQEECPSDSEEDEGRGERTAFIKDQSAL
NS23 peptide cs: nsP2pro inhibition on native NS2/3 peptide substrate; shares compounds with nsP2pro inh; Purified CHIKV nsP2 protease, endogenous NS2/3 peptide cleavage; Potency, µM (titrated, usually from 51 µM), inactives show at the highest dose activity change, negative = inhibition, usual class: inhibitors; 410 compounds, 34% hits; AID 1964103; note: nearly all actives have a fitted effect of over 55% in size
Papain counter: papain protease inhibition, counterscreen for nsP2pro inhibitors; 410 compounds, 5% hits; AID 1964104; purified papain protease activity, enzymatic inhibition; shares compounds with nsP2pro inh; Potency, µM (highest dose often 51 µM), without a hit: at the top dose activity change, negative = inhibition, most hits filed as inhibitors
nsP2pro conf qHTS: confirmation of CHIKV nsP2 protease inhibitors; shares compounds with nsP2pro inh; AID 1964105; 410 compounds, 43% hits; Potency, µM (series often up to 25.5 µM), for inactives: at the highest dose activity change, negative = inhibition, actives largely listed as inhibitors; CHIKV nsP2 protease enzymatic activity, qHTS; note: nearly all actives have a fitted effect of over 75% in size
HCV NS3 counter: selectivity counter-screen for CHIKV nsP2 protease inhibitors: HCV NS3/4A | 410 compounds, 20% hits | AID 1964106 | HCV NS3/4A protease biochemical counterscreen | Potency, µM (titrated, usually from 50.9 µM), usual class: inhibitors | shares compounds with nsP2pro inh; note: nearly all actives have a fitted effect of over 55% in size
Numbers without * were called inactive; i = inactive; ? = inconclusive; ! = a repeat was not active; [ ] = remark or other dose. Calls come from the whole dose curve. % is set by controls: 0 for no effect and ±100 for the full control effect; potency is the fitted concentration of half-maximal effect.

SMILES	nsP2pro inh	others
CC(C)C1=C2[C@H]3CC[C@@H]4[C@@]5(C)CC[C@H](OC(=O)CC(C)(C)C(=O)O)C(C)(C)[C@@H]5CC[C@@]4(C)[C@]3(C)CC[C@@]2([C@@H](O)CN(CCN(C)C)Cc2ccc(Cl)cc2)CC1=O	1%
CCOc1ccc(N(C(=O)c2ccccc2F)S(=O)(=O)c2ccc3c(c2)n(C)c(=O)n3C)cc1	-5%
CC(=O)O[C@@H]1CC[C@@]2(C)C(CC[C@]3(C)C2[C@H](O)C=C2[C@H]4[C@@H](C)[C@H](C)CC[C@]4(C)CC[C@]23C)[C@@]1(C)C(=O)O (stereo partly drawn)	-15%[10 µM]
O=C(NCc1c[nH]c2ncccc12)c1ccccc1Cl	4%[39.2 µM]
Cc1cccc(Oc2nc3c(C)cccn3c(=O)c2/C=C(\C#N)c2nc3ccccc3[nH]2)c1	-15%
CC(C)COc1ccc(-c2csc(N3CCC(C(N)=O)CC3)n2)cc1	i
CCN1CCN(Cc2c(O)ccc3c(C)c(-c4ccc(OC)cc4)c(=O)oc23)CC1	-6%
O=C(CCN1CCN(C(=O)OCc2cc(Cl)cc(Cl)c2)CC1)c1ccc2[nH]c(=O)oc2c1	0.99µM*!	CHIKV nsP2 cell=-2%;CHIKV NSP2 FL=16µM*;Furin counterscr=-3%;NS23 peptide cs=?;Papain counter=-21%;nsP2pro conf qHTS=6.3µM*;HCV NS3 counter=i
O=C1NC(Cc2c[nH]c3ccccc23)C(=O)NC1Cc1c[nH]c2ccccc12 (stereo not drawn)	6.1µM*	CHIKV nsP2 cell=-1%[33.5 µM];CHIKV NSP2 FL=-15%[33.5 µM];Furin counterscr=-5%[33.5 µM];NS23 peptide cs=-21%[33.5 µM];Papain counter=?;nsP2pro conf qHTS=-39%[16.7 µM];HCV NS3 counter=i
O=C(c1ccccn1)N1CC(F)(F)C[C@H]1c1nc(-c2ncccn2)no1	i
O=C(NCc1cccs1)c1ccc(Cn2c(SCc3ccc(F)cc3)nc3cccnc32)cc1	23%
CN(C)c1nc2c(Br)c(Br)c(Br)c(Br)c2n1CC(=O)O	-10%
O=C(c1cnc(C23CC4CC(CC(C4)C2)C3)[nH]c1=O)N1C[C@H]2CNC[C@H]2C1	-15%
COc1cccc(-n2cc(C(=O)OCc3ccc(Cl)cc3)c3ccccc3c2=O)c1	-15%
CCc1nnc2c(NCCc3ccc(OC)c(OC)c3)nc3ccccc3n12	-9%
COc1ccc([C@@H]2OC[C@H]3[C@@H]2CO[C@@H]3c2ccc(OC3OC(CO)C(O)C(O)C3O)c(OC)c2)cc1OC (stereo partly drawn)	3%[10 µM]
CCCc1cc(=O)n2[nH]c(NCc3c(F)cccc3Cl)nc2n1	-6%
CCOc1ccc(C(=O)NCCc2csc(-c3cccnc3)n2)cc1	-12%
CCN1CCN(CC(O)COc2cccc(CNCc3cnn(CC)c3)c2)CC1 (stereo not drawn)	i
Cc1ccc(NCCN(C)CCNc2ccnc3cc(Cl)ccc23)c2c(=O)c3ccccc3sc12	34%[10 µM]
CCC(C)/C=C(C)/C=C/C1=CC2=CC(=O)C3(C)OC(C)(O)C(C(=O)OC)C3C2=CO1 (stereo not drawn)	?	CHIKV nsP2 cell=-4%[17.6 µM];CHIKV NSP2 FL=-15%[17.3 µM];Furin counterscr=-9%[17.3 µM];NS23 peptide cs=-11%[17.2 µM];Papain counter=4%[17.2 µM];nsP2pro conf qHTS=?;HCV NS3 counter=i
COc1cccc(Oc2nc3c(c(=O)n(Cc4ccccc4Cl)c(=O)n3C)n2C)c1	-20%
Cc1nn(-c2ccc(F)cc2)c(C)c1[C@@H]1C=C[C@@H](NC(=O)NC(C)C)C1	-8%[39.2 µM]
O=C(NCc1ccc(Cl)cc1)NCc1noc2ccccc12	-28%
O=C1C(Cl)=C(N2CCOCC2)C(=O)N1c1ccc(Cl)c(Cl)c1	?	CHIKV nsP2 cell=?;CHIKV NSP2 FL=?;Furin counterscr=-11%[17.3 µM];NS23 peptide cs=?;Papain counter=?;nsP2pro conf qHTS=3.1µM*;HCV NS3 counter=i
SMILES	nsP2pro inh	others
Cc1nc2c(NC3CCN(C(=O)c4cnccn4)CC3)cccn2n1	11µM*
CC(=O)NC1CC2(CCN(C(=O)CCCNC(=O)OC(C)(C)C)CC2)Oc2ccccc21 (stereo not drawn)	?	CHIKV nsP2 cell=-4%;CHIKV NSP2 FL=-72%;Furin counterscr=-4%;NS23 peptide cs=?;Papain counter=-4%;nsP2pro conf qHTS=?;HCV NS3 counter=?
O=C1Nc2ccccc2C12CCN(Cc1cccnc1)C2 (stereo not drawn)	-16%[39.2 µM]
CC(O)c1cc2c(s1)c1cnn(Cc3ccccc3F)c(=O)c1n2C (stereo not drawn)	-4%
O=C(NCc1ccc(Cl)cc1)c1c[nH]c2ncccc12	i
Cc1cccc(N2CCN(C(=O)c3ccc(NC(=O)c4nsc5ccccc45)cc3)CC2C)c1 (stereo not drawn)	3%
Cc1nc2ncnn2c(C)c1CCC(=O)NCc1cccc(Cl)c1	-22%
C=C1CCC2C(C)(C)C(O)CCC2(C)C1CCC(C)CCOC(C)=O (stereo not drawn)	13%
COc1cc([C@@H](O[C@@H]2O[C@H](CO)[C@@H](O)[C@H](O)[C@H]2O)[C@@H]2CO[C@H](c3ccc(O)c(OC)c3)[C@H]2CO)ccc1O	3%[10 µM]
CCCSS/C(CCO)=C(\C)N(C=O)Cc1cnc(C)nc1N	8.8µM*	CHIKV nsP2 cell=-21%;CHIKV NSP2 FL=16µM*;Furin counterscr=-1%;NS23 peptide cs=?;Papain counter=-6%;nsP2pro conf qHTS=8µM*;HCV NS3 counter=i
O=C(O)c1ccc(N2C(=O)/C(=C/c3ccc(-c4ccc([N+](=O)[O-])cc4)o3)C=C2c2ccccc2)cc1	7.9µM*	CHIKV nsP2 cell=-18%;CHIKV NSP2 FL=?;Furin counterscr=-18%;NS23 peptide cs=-15%;Papain counter=18µM*;nsP2pro conf qHTS=-26%;HCV NS3 counter=i
COc1ccc(C(C)=O)cc1CSc1nc(NCc2ccc(Cl)cc2)c2ccccc2n1	-9%
CN1CCN(C2=Nc3ccccc3Cc3ccccc32)CC1	-1%
CC[C@H]1CN(C(=O)NC(C)C)CC[C@H]1CC(=O)N1CCC(C(=O)OC)CC1	1%[39.2 µM]
CCOc1ccc(CCNC(=O)c2cc3ccncc3n2Cc2cccc(C)n2)cc1OCC	i
CN1CCN(c2ccc(C(=O)Nc3n[nH]c4ccc(Cc5cc(F)cc(F)c5)cc34)c(NC3CCOCC3)c2)CC1	61%
CCNC(=O)c1ccc(-c2ccc3ncnc(NCC4CCCO4)c3c2)o1 (stereo not drawn)	i
CCOc1ccccc1CNC(=O)c1cc2c(=O)n(Cc3cccnc3)ccc2nc1C	-8%
C/C=C/C(=O)OC1/C=C/C(O)C(OC(C)=O)CCC(=O)OC1C (stereo not drawn)	-4%
O=C(O)C(=O)Nc1cccc(-c2nn[nH]n2)c1	?	CHIKV nsP2 cell=0%;CHIKV NSP2 FL=?;Furin counterscr=-7%;NS23 peptide cs=?;Papain counter=-6%;nsP2pro conf qHTS=10µM*;HCV NS3 counter=?
CC(C)(C)C(=O)OCOC(=O)[C@@H]1N2C(=O)[C@@H](NC(=O)[C@H](N)c3ccccc3)[C@H]2SC1(C)C	8%
O=C(NCCc1ccccc1)c1ccc2c(c1)CCN2S(=O)(=O)c1ccc(Br)cc1	-5%
FC(F)(F)c1ccc(Nc2nc(-c3c(C(F)(F)F)nc4ccccn34)cs2)cc1	5%
Cn1cc(CCn2cnc(-c3cnn(C)c3)c2-c2ccc(C#N)cc2)cn1	6%
COc1ccc(N2CCN(c3oc(-c4ccc(COc5cccc(C)c5)o4)nc3C#N)CC2)cc1	-14%
COc1cc(Cl)c(C)cc1NC(=O)Cn1ncc2c1-c1cc(C)ccc1OC2	-18%

Screening data (PubChem BioAssay)
